Assay results: PubChem BioAssay (NCI)
Compounds without any hit were thinned out: in the full panel of roughly 83,000, 20% have a hit.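 96-well plates, one dose, 48 hours. Percent growth reported; active if below 10.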 The source made the active and inactive calls.

Each compound was assayed on HL-60(TB) leukemia (assay: NCI-60 one-dose screen, 48 h (100 = growth as untreated, 0 = no growth, -100 = all killed)). Conditions: 10 µM unless noted.

SMILES | growth
COc1ccc(C2c3ccccc3NC(=O)N2C2CCN(C)CC2)c(OC)c1 (stereo unspecified) | 92.7% (inactive)
C=C1C(=O)O[C@H]2[C@H]1CC/C(COC(=O)NCc1ccc(Cn3c(=O)sn(CCCl)c3=O)cc1)=C\CC[C@@]1(C)O[C@@H]21 | -21.4% (active)
Fc1ccc(Nc2ncnc3ccc(-c4cnc5[nH]ccc5c4)cc23)cc1Cl | -22.3% (active)
COC(=O)C(=Cc1ccccc1[N+](=O)[O-])C(=O)OC | -48% (active)
COc1ccc(/C=N/NC(=O)c2cnn3c2NC(c2ccccc2)C3)cc1OC (stereo unspecified) | 36.4% (inactive)
S=C(c1ccc2c(c1)OCO2)N1CCN(c2ccccc2Cl)CC1 | 87.6% (inactive)
CCc1ccc(CNCC(O)c2ccccc2)cc1 (stereo unspecified) | 95.7% (inactive)
CC1=NN2C(=NC3=C(CCC/C3=C\c3ccc(Cl)cc3)C2c2ccc(Cl)cc2)S1 (stereo unspecified) | 63.2% (inactive)
CCCCNC(=O)Oc1ccc(/C(=C(/C)Cc2ccc(OC)cc2)c2ccc(OCCN3CCCCCC3)cc2)cc1 | 33.9% (inactive)
CC(C)(C)OC(=O)N1CCc2c(sc3ncnc(N/N=C/c4cccc5ccccc45)c23)C1 | 11.5% (inactive)
Cc1cc(=O)oc2cc(OCc3nn4c(Nc5nc6ccccc6s5)c(-c5ccccc5)nc4s3)ccc12 | 93.1% (inactive)
O=C(O)c1cccc2c1C(=O)N(c1ccc3c(c1)Cc1ccccc1-3)C2=O | 112% (inactive)
Oc1[nH]c2ccccc2c1/C=c1/cc2c(c(-c3ccc(C(F)(F)F)cc3)n1)=Nc1ccccc1-2 | 19.2% (inactive)
CCCCCCCC/C=C\CCCCCCCCOc1cccc(CC(=O)NCC[N+](C)(C)C)c1 | 61.1% (inactive)
C#CCn1cnc2cnc(Nc3cccc(NC(=O)C=C)c3)nc21 | 8.32% [6.25 µM] (active)
CN(C)CCOC(=O)Nc1nc2ccc(Sc3ccccc3)cc2[nH]1 | -6.29% (active)
COc1ccc(C(=O)c2sc3nc(-c4ccccc4OC)ccc3c2N)cc1OC | 13.9% (inactive)
C=C(C)[C@@H]1CC[C@]2(/C=N/Nc3ccncc3)CC[C@]3(C)[C@H](CC[C@@H]4[C@@]5(C)CCCNC(C)(C)[C@@H]5CC[C@]43C)[C@@H]12 | 58.5% (inactive)

SMILES | growth
O=[N+]([O-])c1cccc(C2CC(c3ccccc3)=Nc3ccccc3S2)c1 (stereo unspecified) | 84.7% (inactive)
CC(O)c1ncc(/C=C2\SC(=S)N(Cc3ccccc3)C2=O)s1 (stereo unspecified) | 85.2% (inactive)
CO[C@H]1CC(O[C@@H]2/C(C)=C/C[C@@H]3C[C@@H](C[C@]4(C=C[C@H](C)[C@@H](C5CCCCC5)O4)O3)OC(=O)[C@@H]3C=C(C)[C@@H](O)[C@H]4OC/C(=C\C=C\[C@@H]2C)[C@]43O)O[C@@H](C)C1O[C@H]1C[C@H](OC)[C@@H](O)[C@H](C)O1 (stereo partly specified) | -50.5% (active)
Cn1c(=O)c2c(nc(N/N=C/c3ccccc3Cl)n2C)n(C)c1=O | 91.6% (inactive)
COc1ccc(-c2nnc(COc3ccc(NC(=O)Nc4ccccc4)cc3F)o2)cc1 | 86.8% (inactive)
COc1cc(NCCCCCNC(C)(C)C)c2ncccc2c1 | 128% (inactive)
O=C(CCc1nnc2sc(/C=C\c3ccccc3)nn12)c1nc2ccccc2[nH]1 | 99.8% (inactive)
C=CC1=C(C)C2=NC1=CC1=NC(=CC3=C(C)C4=C(O)C(C(=O)O)C(=C5NC(=C2)C(C)C5CCC(=O)O)C4=N3)C(CC)=C1C (stereo unspecified) | 89.4% (inactive)
Cn1c(COC(=O)NCCN2CCOCC2)nc2c(N3CCOCC3)nc(-c3ccccc3)nc21 | -52.8% (active)
CCN1C(=O)N(CC)C2C1NC(=S)N2/N=C/C=C/c1ccccc1 (stereo unspecified) | -39.2% (active)
Cc1ccnc(Nc2nc3ccccc3[nH]2)n1 | 87% (inactive)
Nc1nc(Nc2ccc(F)cc2)nn1C(=O)c1cc(Cl)ccc1Cl | 65.1% (inactive)
O=C(N/N=C/c1ccccc1O)c1ccccc1O | 4.12% (active)
Cc1cc(=O)oc2c1ccc1oc(C(=O)c3ccccc3)c(C)c12 | 75.2% (inactive)
COc1ccc(-c2ccc(-c3ccc(C(=N)N)o3)o2)cc1 | -46.2% (active)
CC12CCC3C(CCC4CC(O)CCC43C)C1C/C(=C/O)C(=O)O2 (stereo unspecified) | 107% (inactive)
C=C1C(=O)O[C@H]2[C@H]1CC/C(COC(=O)c1ccc3ccccc3c1)=C\CC[C@@]1(C)O[C@@H]21 | -53.5% (active)
Cc1ccc2c(c1)C(C)Cc1c(ncnc1-n1cnc3ccccc31)N2C (stereo unspecified) | -19.1% (active)
